# Source: PubChem BioAssay (National Center for Advancing Translational Sciences (NCATS))
# Many of the other results were omitted from the sample, so hits are more common in it than they were.
# Pf Dd2 inh: inhibitors of Plasmodium falciparum Dd2 growth; P. falciparum Dd2 growth, SYBR Green, 72 h; hit rate 4.3% among 120,000; Potency, µM (highest dose often 28.9 µM), inactives show top-dose activity, negative = inhibition, usual class: inhibitors; active = well fitted inhibition curve with a large enough effect;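 note: plate controls were DMSO vehicle for no effect and reference drug for full effect; nearly all actives have a fitted effect of over 65% in size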
#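 Readout: SYBR Green fluorescence, 485 nm excitation, 535 nm emission, after ~16 h lysis at 37C. Before that, Dd2-infected red cells (2.5% hematocrit) grew 72 h with compound, 29 uM top final concentration.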
# * marks the source's active call; other numbers are inactive results; i = inactive; [ ] = remark or other dose. Potency is the fitted concentration of half-maximal effect.
SMILES,Pf Dd2 inh
Cc1c(CC(=O)N2CCOCC2)c2c(n1Cc1ccccc1F)CCCC2=O,-20.2%
CC(C)NC(=O)N1C[C@@H](Oc2ccccc2)C[C@@H]1C(=O)N1CCOCC1,i
CCOC(=O)C1CCCN(C(=O)C2COC3(CCCCC3)N2C(=O)c2ccccc2Cl)C1 (stereo not given),i
O=C(c1ccncc1)N1CCC(N2C(=O)C3(CCCCC3)C2c2ccncc2)CC1 (stereo not given),-4.6%
C[C@@H](NS(=O)(=O)c1ccccc1)c1onc(-c2ccc(F)cc2)c1C(=O)O,41.9%[44.1 µM]
O=C1CO[C@H](c2ccc(NC(=O)C3CCCCC3)cc2)[C@@H](CO)N1,14.2%[44.1 µM]
COCCNC(=O)C1COC2(CCN(C(=O)c3ccc(OC)cc3)CC2)N1C(=O)c1cccc(C)c1 (stereo not given),-11.7%
COc1cccc(N2CCN(c3nc4ccc(C(=O)c5ccccc5)cc4n4c(C)nnc34)CC2)c1,6.31µM*
CC1=C[C@@H](CNS(C)(=O)=O)[C@H](C(C)C)C[C@H]1CC(=O)NC1CCCC1,i
O=C(Nc1ccc2nc(SCCOc3ccccc3)sc2c1)c1ccccc1F,2.1%
CN(C)C(=O)C1CN(C(=O)CCCc2ccccc2)CC12CCOCC2 (stereo not given),8.5%
Cc1ccc(Cn2cc(S(=O)(=O)c3ccc(Cl)cc3)c(=O)c3cc4c(cc32)OCO4)cc1,-0.7%
CCNC(=O)C1CCN(C(=O)N2CC3CC(C2)[C@H]2CCCC(=O)N2C3)CC1 (stereo not given in full),2.5%
CCc1nc2c(c(-c3ccc(Cl)cc3)n1)CN(Cc1ccsc1)CC2,5.01µM*
Cc1ccc(NC(=O)Cn2c(CCC(=O)O)ccc2-c2cccs2)cc1Cl,-2.6%
Cc1ccc(CNC(=O)N2CCCC(c3nn[nH]n3)C2)cc1 (stereo not given),18.3%
CC(C)(CC(=O)O)CC(=O)N1CCN2C(=O)N(Cc3ccccc3)C(=O)[C@H]2C1,-10.2%[44.1 µM]
CC(C)NC(=O)c1cc2n(n1)CC(c1ccc3c(c1)OCO3)OC2 (stereo not given),i
Cc1cc(CNC(=O)c2cc(C(C)C)n3ncnc3n2)c2[nH]c(C)c(C)c2c1,8.91µM*
CCC(=O)N1CCc2sc(C(=O)NCc3ccc(C)cc3)cc2C1,i
Cc1ccc(C(=O)N2CCC3(CC2)NC(=O)N(c2ccccc2Cl)N3)c(C)c1,-10.2%
CCOc1ccc(-n2c(=O)c3c4c(sc3n(Cc3cc(=O)n5cc(Cl)ccc5n3)c2=O)CCC4)cc1,1.1%
CC1=NOC2(CCN(C(=O)c3ccc(C(F)(F)F)cc3)CC2)C1,13.1%[44.1 µM]
Cc1cnc(C(=O)N2CCCCCCNC(=O)[C@@H]3CCC[C@@H]32)cn1,5.9%
Cc1cc(CN(C)C(=O)CC(c2ccccc2)c2ccccc2C)n[nH]1 (stereo not given),-10.5%
SMILES,Pf Dd2 inh
Cn1cc(CCNC(=O)c2ccc3oc(-c4cccc(F)c4)nc3c2)cn1,-22.6%
O=S(=O)(c1cccs1)N1CC(c2noc(C3CCCN3CC3CC3)n2)C1 (stereo not given),2.82µM*
CC(C)NC(=O)NCC1CCCN(Cc2ccc3c(c2)OCCO3)C1 (stereo not given),-10.0%
O=C(c1ccccc1F)N1CCCC(c2nn(-c3ccccc3)c(=O)[nH]2)C1 (stereo not given),i
CN(C)[C@@H]1[C@@H](NC(=O)C2(S(=O)(=O)c3ccccc3)CC2)[C@H]2CCO[C@H]21,-15.3%
COc1cccc(S(=O)(=O)N2CCCN(C)c3ccccc32)c1,i
COc1ccc(Nc2cc(C(=O)NCCCN(C)C3CCCCC3)c3ccccc3n2)c(OC)c1,8.91µM*
Cc1noc(C)c1S(=O)(=O)N1CCC2(CC1)CCC(O)(CN(C)C)CC2,-17.6%
CCC(=O)N1CCc2cc(Br)cc(S(=O)(=O)CCC(=O)Nc3cccc(C)c3C)c21,-1.8%
COc1cccc(-c2nc(-c3nnn4c3COC(c3ccc(Cl)cc3)C4)no2)c1OC (stereo not given),-16.6%
CCN1C(=O)C2CC3(CCN(C(=O)CCc4ccccc4)CC3)CN2C1=O (stereo not given),-21.4%
Cc1nnc(N2CCC(C(=O)N3CCCCC3)CC2)c2nn(-c3ccc(Cl)cc3)c(C)c12,10µM*
CCn1cc(CN2CCCC23CCN(c2cc(C)nc4ccccc24)CC3)c(C)n1,2µM*
C=Cc1ccc(CSc2nc(-c3ccc(Cl)cc3)nc3c2Cc2c(CO)cnc(C)c2O3)cc1,11.2µM*
O=C(c1ccc(Cl)cc1)N1C[C@@H](CO)[C@H](c2nc(C3CC3)no2)C1,-23.6%
Cc1ccc(-n2c(C3CCN(C(=O)c4cccc(Cl)c4)CC3)n[nH]c2=O)cc1,-7.7%
CC(=O)N1CCCC1c1nc(C2CN(S(=O)(=O)c3cccnc3)C2)no1 (stereo not given),-21.1%
CC(C)NC[C@H]1O[C@@H]2C[C@@H](CC(=O)N3CCC(F)(F)C3)O[C@@H]2[C@@H]1O,23.5%[44.1 µM]
CN(C)[C@H]1CCCCN(C(=O)c2cn(CCN3CCNCC3)nn2)C1,-1.3%
CCCN1C(=O)c2[nH]nc(-c3ccccc3O)c2C1c1cccc(OCc2ccccc2)c1 (stereo not given),4.47µM*
